Bioassay records from PubChem.
Sampled rows, rich in hits. Any-hit rate of the full collection: about 21%.
RORgamma inh – inhibitors of mouse ROR gamma transcriptional activity. P51450. Drosophila S2 Gal4-RORgamma UAS-luciferase reporter, 20 h. Potency, µM (titrated, usually from 53.6 µM), for the others: at the top dose activity change, negative = inhibition, actives largely listed as inhibitors. hit rate 5.4% among 310,000. AID 2551; also: potency is read from the fitted curve at half-maximal effect; nearly all actives have a fitted effect of over 60% in size
Target sequence (P51450 whole entry, looked up, the tested form may be a part): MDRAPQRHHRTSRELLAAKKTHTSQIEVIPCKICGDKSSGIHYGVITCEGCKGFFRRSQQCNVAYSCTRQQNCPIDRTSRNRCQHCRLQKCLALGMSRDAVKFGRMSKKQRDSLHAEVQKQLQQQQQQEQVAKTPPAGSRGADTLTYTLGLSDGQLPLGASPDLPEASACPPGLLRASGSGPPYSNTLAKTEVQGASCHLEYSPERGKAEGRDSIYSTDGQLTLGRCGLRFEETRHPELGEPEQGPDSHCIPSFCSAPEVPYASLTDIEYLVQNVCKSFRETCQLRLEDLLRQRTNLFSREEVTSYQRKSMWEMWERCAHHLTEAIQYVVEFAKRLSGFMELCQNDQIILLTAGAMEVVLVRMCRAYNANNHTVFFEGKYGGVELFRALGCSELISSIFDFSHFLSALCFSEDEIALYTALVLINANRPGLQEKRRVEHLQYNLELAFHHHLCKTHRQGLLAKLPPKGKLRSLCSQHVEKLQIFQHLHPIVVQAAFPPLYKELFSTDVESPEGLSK
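Drosophila Schneider cells stably carrying a metallothionein-driven Gal4 DBD–ROR gamma fusion and a UAS-Photinus luciferase reporter were exposed to compound for 1 hr, then induced with copper sulfate (700 uM final) for 20 hr at ambient temperature before luminescence reading.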
IL-1B inflam inh – blocks inflammasome-driven IL-1 beta release; THP-1 LPS/ATP IL-1B secretion, AlphaLISA, 16 h; hits give low values; activity change, % at 57.5 µM; hit rate 4.7% among 360,000; AID 743279; in the data active = activity change below about -50%; inconclusive = mostly about -30% to -49%
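Secreted IL-1B measured by AlphaLISA bead assay after 16 h compound exposure of THP-1 cells; compounds (final up to 57.5 uM) added 1 h before LPS (250 ng/mL) and ATP (1.25 mM) stimulation; lower signal means less secretion.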
DT40 TDP1 CPT – growth inhibition of DT40 Tdp1-/-;hTDP1 cells with camptothecin (screen for TDP1 inhibitors); chicken DT40 Tdp1-/-;hTDP1 cells + 20 nM CPT, ATP luminescence, 48 h; Potency, µM (series often up to 46.2 µM), inactives show at the top dose activity change, negative = growth inhibition, hits mostly inhibitors; hit rate 12% among 420,000; AID 686979; also: potency is read from the fitted curve at half-maximal effect; nearly all actives have a fitted effect of over 55% in size
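Cell growth measured by CellTiter-Glo luminescence after a minimum 48 h, 37 C compound exposure with 20 nM CPT in Tdp1-knockout DT40 cells stably expressing hTDP1, seeded 400/well; qHTS titration format.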
VP16 counter – Gal4-VP16 reporter inhibition counter-screen. Drosophila S2 Gal4-VP16 UAS-luciferase, luminescence, 20 h. Potency, µM (doses to about 53.6 µM), for the others: at the top dose activity, negative = inhibition, actives largely listed as inhibitors. hit rate 3.5% among 310,000. AID 2546;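 also: Gal4-VP16 expression switched on by copper sulfate through the metallothionein promoter; potency is read from the fitted curve at half-maximal effect; nearly all actives have a fitted effect of over 50% in size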
TDP1 cell noCPT – qHTS for Inhibitors of human tyrosyl-DNA phosphodiesterase 1 (TDP1): qHTS in cells in absence of CPT. DT40 Tdp1-/- hTDP1 cells, no CPT, ATP luminescence, 48 h. Potency, µM (titrated, usually from 46.2 µM), without a hit: at the top dose activity change, negative = growth inhibition, hits mostly inhibitors. hit rate 15% among 420,000. AID 686978, 2013; also: potency is read from the fitted curve at half-maximal effect; nearly all actives have a fitted effect of over 55% in size
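Cells were dispensed at 400 per well, compounds added by pin tool, plates incubated ≥48 hr at 37 °C, then CellTiter-Glo added for 30 min at room temperature before luminescence reading. Line: DT40 Tdp1-/- complemented with hTDP1; camptothecin omitted.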
ELG1 DNA repair – blocks ELG1-dependent DNA repair in HEK293T cells; HEK293T ELG1-luciferase reporter, luminescence, 16 h; DNA damage induced by 5-fluorouridine; Potency, µM (series often up to 46.1 µM), without a hit: at the highest dose activity change, negative = inhibition, hits mostly inhibitors; hit rate 2.3% among 330,000; also: potency is read from the fitted curve at half-maximal effect; nearly all actives have a fitted effect of over 55% in size
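Reporter activity after DNA damage by 5-fluorouridine is monitored. Compound-treated cells incubate 16 hr at 37 °C, then ONE-Glo is added for 30 min before luminescence reading.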
* hit, by the source's call; [ ] = another dose, or the depositor's remark. Unless noted, calls follow the shape of the dose curve; as a rule, active = well fitted curve in the direction sought with a large enough effect; inconclusive = small, poorly fitted or top-dose-only effect, or another doubt; inactive = no such curve, though single readings can be large; an effect the other way counts as inactive or inconclusive. % is scaled to controls: 0 for no effect and ±100 for the full control effect.

How did CCCN=Cc1c(CCC)[nH]n(-c2nc3ccccc3s2)c1=O do in these assays?
RORgamma inh: 2.8µM*; IL-1B inflam inh: -23; DT40 TDP1 CPT: inconclusive; VP16 counter: inconclusive; TDP1 cell noCPT: -29%; ELG1 DNA repair: -14%

How did COc1ccc(Oc2nc3c(c(=O)n(C)c(=O)n3C)n2C)cc1 do in these assays?
RORgamma inh: 33%[1.91 µM]; IL-1B inflam inh: 0; DT40 TDP1 CPT: inconclusive; VP16 counter: -1%; TDP1 cell noCPT: -25%; ELG1 DNA repair: 9.2µM*

Results for Cc1cccc(-c2cc3nc(C)cc(NCCCN(C)C)n3n2)c1 ?
RORgamma inh: 17%[0.365 µM]; IL-1B inflam inh: -101*; DT40 TDP1 CPT: inconclusive; TDP1 cell noCPT: inconclusive; ELG1 DNA repair: inconclusive

Results for CC1=CC2C(CC1=O)C(C)=CCC2C(C)C (stereo unspecified) ?
RORgamma inh: -2%; DT40 TDP1 CPT: 0%; VP16 counter: 3%; TDP1 cell noCPT: -6%

Results for CCOC(=O)C1=CCN(S(=O)(=O)c2ccccc2Cl)C1c1cccc(F)c1 (stereo unspecified) ?
IL-1B inflam inh: 87; DT40 TDP1 CPT: inconclusive; TDP1 cell noCPT: inconclusive

Results for CCOC(=O)c1c(NC(=S)Nc2cc([N+](=O)[O-])ccc2OC)sc2c1CCCCC2 ?
RORgamma inh: 5.6µM*; VP16 counter: 4µM*; ELG1 DNA repair: 6%

How did C[C@@H]1CN([C@@H](C)CO)S(=O)(=O)c2ccc(-c3ccccc3)cc2O[C@@H]1CN(C)Cc1ccccc1C(=O)O do in these assays?
IL-1B inflam inh: 4; DT40 TDP1 CPT: -23%; TDP1 cell noCPT: inconclusive

Results for CCCn1c2ccccc2c2cnn(CC(=O)N(CCCOC(C)C)Cc3ccco3)c(=O)c21 ?
DT40 TDP1 CPT: 16µM*; TDP1 cell noCPT: 16µM*

Results for CCOc1cc(CNn2cn[nH]c2=S)cc(Cl)c1OCc1ccccc1F ?
RORgamma inh: 7.9µM*; IL-1B inflam inh: 0; DT40 TDP1 CPT: inconclusive; VP16 counter: 6.3µM*; TDP1 cell noCPT: 15µM*; ELG1 DNA repair: -22%

Results for COc1cc(/C=N/NC(=O)c2cccnc2)ccc1OS(=O)(=O)c1cc(C)ccc1C ?
RORgamma inh: -58%; IL-1B inflam inh: -76*; DT40 TDP1 CPT: inconclusive; VP16 counter: inconclusive; TDP1 cell noCPT: 23µM*; ELG1 DNA repair: inconclusive

How did CNC(=S)N/N=C(\C)c1ccc(N2CCOCC2)cc1 do in these assays?
RORgamma inh: 7.9µM*; IL-1B inflam inh: -2; DT40 TDP1 CPT: inconclusive; VP16 counter: inconclusive; TDP1 cell noCPT: inconclusive; ELG1 DNA repair: inconclusive

How did CC1N(C(=O)N2CCOCC2)CCN1S(=O)(=O)c1ccc(Cl)cc1 (stereo unspecified) do in these assays?
RORgamma inh: 4%; IL-1B inflam inh: 19; DT40 TDP1 CPT: 1%; VP16 counter: -11%; TDP1 cell noCPT: -4%; ELG1 DNA repair: 7%

How did COc1ccccc1N1CCN(C(=O)c2ccc([N+](=O)[O-])s2)CC1 do in these assays?
RORgamma inh: 7.9µM*; IL-1B inflam inh: -3; DT40 TDP1 CPT: inconclusive; VP16 counter: -9%; TDP1 cell noCPT: inconclusive; ELG1 DNA repair: -26%

Results for O=C(OCc1ccccc1)/C(=C/c1ccc(Cl)cc1)NC(=O)c1ccccc1Cl ?
RORgamma inh: -43%; IL-1B inflam inh: 0; DT40 TDP1 CPT: -29%; VP16 counter: inconclusive; TDP1 cell noCPT: inconclusive; ELG1 DNA repair: 16%

How did O=C(NCc1ccccc1Cl)c1cccc(OC2CCN(C(=O)C3CC3)CC2)c1 do in these assays?
RORgamma inh: 10%; IL-1B inflam inh: -2; DT40 TDP1 CPT: 16µM*; VP16 counter: -17%; TDP1 cell noCPT: inconclusive; ELG1 DNA repair: 0%

Results for S=C(NCc1ccc(Cl)cc1)Nc1ccncc1 ?
RORgamma inh: inconclusive; IL-1B inflam inh: -17; DT40 TDP1 CPT: 8.2µM*; VP16 counter: 7.1µM*; TDP1 cell noCPT: inconclusive; ELG1 DNA repair: -12%

What do the screens show for `CCOCCCNC(=O)c1ccc2c(c1)ncn2-c1ccccc1OC`?
RORgamma inh: 25%; IL-1B inflam inh: -13; DT40 TDP1 CPT: inconclusive; VP16 counter: 12%; TDP1 cell noCPT: inconclusive; ELG1 DNA repair: 6%

What do the screens show for `COc1ccc2c(c1)c1ncn(Cc3ccc(F)cc3)c(=O)c1n2C`?
RORgamma inh: 40%; IL-1B inflam inh: 22; DT40 TDP1 CPT: -19%; VP16 counter: 1%; TDP1 cell noCPT: -29%; ELG1 DNA repair: -10%

What do the screens show for `O=C(CN1CCN(c2ccccc2)CC1)Nc1ccncc1`?
RORgamma inh: 20%; IL-1B inflam inh: 24; DT40 TDP1 CPT: inconclusive; VP16 counter: -19%; TDP1 cell noCPT: 18µM*; ELG1 DNA repair: -15%

How did CN(C)C(CNC(=O)CCc1nc2cc(Cl)ccc2n(Cc2ccccc2)c1=O)c1ccccc1 (stereo unspecified) do in these assays?
IL-1B inflam inh: -67*; DT40 TDP1 CPT: inconclusive; TDP1 cell noCPT: 16µM*; ELG1 DNA repair: -2%

Results for CC1CCCC/C1=N\NC(=S)Nc1ccccc1 (stereo unspecified) ?
RORgamma inh: -111%; IL-1B inflam inh: -7; DT40 TDP1 CPT: 0%; VP16 counter: -1%; TDP1 cell noCPT: -3%; ELG1 DNA repair: 17%

Results for Cn1c(SCC(=O)O)nc2sc3c(c2c1=O)CCC3 ?
RORgamma inh: -26%; IL-1B inflam inh: 18; DT40 TDP1 CPT: -14%; VP16 counter: 6%; TDP1 cell noCPT: -16%; ELG1 DNA repair: 8%

Results for CN(C)S(=O)(=O)c1cccc(C(=O)NC(=S)N(CCC#N)Cc2cccnc2)c1 ?
RORgamma inh: 2µM*; IL-1B inflam inh: 32; DT40 TDP1 CPT: -1%; VP16 counter: -25%[10 µM]; TDP1 cell noCPT: 3%; ELG1 DNA repair: 10%

What do the screens show for `CCCN(Cc1cccs1)C(=O)Nc1cc(C)ccc1OC`?
DT40 TDP1 CPT: inconclusive; TDP1 cell noCPT: 16µM*

How did CCOCCOC(=O)C1=C(C)N(C)C(=O)NC1c1ccccc1Cl (stereo unspecified) do in these assays?
RORgamma inh: -15%; IL-1B inflam inh: 0; DT40 TDP1 CPT: -24%; VP16 counter: 2%; TDP1 cell noCPT: -23%; ELG1 DNA repair: 10%
